Reference: ChEMBL document CHEMBL1961873, “Compounds: GSK PKIS; Assays: Nanosyn kinase panel” (2012)
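Also: each value is the mean inhibition of MELK.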

Each compound was assayed against Maternal embryonic leucine zipper kinase (Homo sapiens) (UniProt Q14680). Conditions: at 1 µM.
Sequence of Maternal embryonic leucine zipper kinase (Homo sapiens) (Q14680 whole entry, looked up): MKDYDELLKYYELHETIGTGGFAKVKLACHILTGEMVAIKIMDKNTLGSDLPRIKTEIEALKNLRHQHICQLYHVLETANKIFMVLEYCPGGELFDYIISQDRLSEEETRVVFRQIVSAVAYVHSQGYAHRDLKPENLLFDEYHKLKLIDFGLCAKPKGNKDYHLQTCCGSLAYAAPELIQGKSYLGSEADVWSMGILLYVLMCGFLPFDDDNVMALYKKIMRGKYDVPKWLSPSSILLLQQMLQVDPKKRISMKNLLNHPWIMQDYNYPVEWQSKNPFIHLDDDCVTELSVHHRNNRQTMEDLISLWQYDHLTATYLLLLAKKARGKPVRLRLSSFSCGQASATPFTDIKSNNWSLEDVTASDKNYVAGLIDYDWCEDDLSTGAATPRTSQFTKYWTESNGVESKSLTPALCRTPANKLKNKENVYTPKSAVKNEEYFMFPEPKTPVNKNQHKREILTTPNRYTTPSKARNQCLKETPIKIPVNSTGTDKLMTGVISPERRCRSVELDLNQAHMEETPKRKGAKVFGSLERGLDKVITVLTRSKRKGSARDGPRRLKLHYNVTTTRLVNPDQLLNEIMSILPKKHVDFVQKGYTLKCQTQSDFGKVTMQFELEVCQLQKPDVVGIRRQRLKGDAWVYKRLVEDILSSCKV
In the case of CCc1nn2ncccc2c1-c1ccnc(NC2CC2)n1, the inhibition is reported as 5.08%. In the case of COC(=O)c1sc(-n2cnc3cc(OC)c(OC)cc32)cc1OCc1ccccc1C(F)(F)F, the inhibition is reported as 12.6%. [O-][S+]1CCN(Cc2ccc(-c3ccc4ncnc(Nc5ccc(OCc6cccc(F)c6)c(Cl)c5)c4c3)o2)CC1 showed an inhibition of 5.89%. CCn1c(-c2nonc2N)nc2c(C#CC(C)(C)O)ncc(OC3CCNCC3)c21 showed an inhibition of 76.4%. CC(C)(CO)CNC(=O)c1ccc2c(c1)/C(=N/Nc1ccc(S(N)(=O)=O)cc1)C(=O)N2 gave an inhibition of 72.7%. CCCN1CCC(c2ccc(Nc3nc(Nc4cc(F)ccc4C(N)=O)c4cc[nH]c4n3)c(OC)c2)CC1 showed an inhibition of 78.7%. COc1ccc(-c2cc(-c3c[nH]nc3-c3ccccn3)ccn2)cc1 showed an inhibition of 8.05%. Compound COc1ccc(-c2cc3c(N)ncnc3o2)cc1 has an inhibition of -1.79%. Work on COC(=O)Nc1nc2ccc(S(=O)(=O)c3ccc(NC(=O)Nc4cc(C(F)(F)F)ccc4F)cc3)cc2[nH]1 yielded an inhibition of 4.33%. Fc1ccc(-c2nn3ccccc3c2-c2ccncc2)cc1 gave an inhibition of 6.94%. With CN1CCC(n2cnc(-c3ccc(F)cc3)c2-c2ccnc(N)n2)CC1 the inhibition was 12.9%. COc1cccc(-n2ncc3c(N/N=C/c4ccc(F)cc4)ncnc32)c1 showed an inhibition of 5.51%. Work on Fc1cccc(COc2ccc(Nc3ncnc4sc(-c5ccco5)cc34)cc2Cl)c1 yielded an inhibition of 1.45%. For Fc1ccc(-c2cc(-c3c[nH]nc3-c3ccccn3)ccn2)cc1, the inhibition was 7.4%. CCCN(CCS(C)(=O)=O)Cc1ccc(-c2ccc3ncnc(Nc4ccc(OCc5cccc(F)c5)c(Cl)c4)c3c2)o1 gave an inhibition of 3.34%. COc1cccc(-c2c[nH]c3c(N/N=C/c4ccncc4)ncnc23)c1 gave an inhibition of 4.88%.
